Screening results: PubChem, several laboratories
Most compounds without a hit are left out; they make up all but 1.8% or so of the library.
beta cell repl = inducers of beta-cell replication in MIN6 cells. 330,000 compounds, 0.29% hits. proliferation, % at 10 µM. AID 2380. MIN6 cells proliferation, ATPlite luminescence, 48 h; cells starved in 0.2% serum; 100% = growth in 10% serum;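 active = compounds whose signal lies at least 3.5 SD above the mean of all wells on their plate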;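 note: 0% = DMSO-treated cells in low-serum medium and 100% = 10% serum control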
A3A deaminase = blocks human APOBEC3A ssDNA deamination; recombinant A3A, FAM/TAMRA ssDNA deamination fluorescence; inhibition, % at 20 µM; AID 493011; P31941; 330,000 compounds, 0.41% hits;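 active = at least 40% inhibition at 20 µM here, with at most 30% in a related deaminase screen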;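 note: plate controls were A3A with DMSO for no effect and wells lacking A3A enzyme for full effect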
VLA-4 inh = inhibition in a human VLA-4 binding assay | inhibition, % (about 7 µM as worked out from the volumes in the protocol) | VLA-4 expressing cells, ligand binding flow cytometry | 330,000 compounds, 0.2% hits | AID 2557; in the data active = inhibition above about 50%
Target sequence (P13612 whole entry, looked up): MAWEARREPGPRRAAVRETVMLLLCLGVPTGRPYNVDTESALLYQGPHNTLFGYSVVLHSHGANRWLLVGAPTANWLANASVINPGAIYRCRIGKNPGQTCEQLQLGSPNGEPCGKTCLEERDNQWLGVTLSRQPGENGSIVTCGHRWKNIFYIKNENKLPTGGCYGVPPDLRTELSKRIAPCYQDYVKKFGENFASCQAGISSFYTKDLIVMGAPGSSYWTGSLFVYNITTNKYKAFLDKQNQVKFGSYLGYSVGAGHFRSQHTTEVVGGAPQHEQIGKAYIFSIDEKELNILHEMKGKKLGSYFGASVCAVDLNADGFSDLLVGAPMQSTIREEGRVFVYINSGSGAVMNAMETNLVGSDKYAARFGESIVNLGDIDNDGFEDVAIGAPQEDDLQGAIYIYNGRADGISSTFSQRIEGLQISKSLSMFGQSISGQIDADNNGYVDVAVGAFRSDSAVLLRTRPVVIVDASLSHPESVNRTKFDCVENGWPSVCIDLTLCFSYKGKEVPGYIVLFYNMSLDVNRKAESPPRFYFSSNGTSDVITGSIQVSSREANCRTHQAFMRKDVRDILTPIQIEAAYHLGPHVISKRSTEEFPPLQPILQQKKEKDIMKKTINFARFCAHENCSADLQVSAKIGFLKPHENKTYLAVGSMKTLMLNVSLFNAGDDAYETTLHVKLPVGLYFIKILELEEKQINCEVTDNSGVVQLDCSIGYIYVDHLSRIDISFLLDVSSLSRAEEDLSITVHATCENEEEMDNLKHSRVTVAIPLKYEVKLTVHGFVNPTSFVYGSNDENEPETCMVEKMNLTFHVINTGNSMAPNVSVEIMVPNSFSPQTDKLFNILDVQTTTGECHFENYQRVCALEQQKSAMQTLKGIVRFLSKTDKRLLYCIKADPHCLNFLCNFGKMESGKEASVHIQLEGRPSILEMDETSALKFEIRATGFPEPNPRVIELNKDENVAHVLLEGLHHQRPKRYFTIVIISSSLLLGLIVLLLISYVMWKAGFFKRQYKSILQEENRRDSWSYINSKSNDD
A3G deaminase = blocks human APOBEC3G single-stranded DNA deamination; Q9HC16; recombinant A3G, ssDNA deamination FAM/TAMRA fluorescence; 330,000 compounds, 0.28% hits; inhibition, % at 20 µM;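 active = inhibition of at least 40% at 20 µM, with no more than 30% in the related APOBEC3A deaminase screen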;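 note: plate controls were DMSO wells with A3G for no effect and wells lacking A3G enzyme for full effect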
NRP1-CendR mod = NRP-1/CendR interaction modulation | FAM-RPARPAR peptide binding to NRP-1, fluorescence polarization | inhibition, % at 25 µM | AID 602438 | O14786 | 360,000 compounds, 0.85% hits;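 active = inhibition or corrected inhibition above about 18%, plus a signal ratio from 0.5 to 1.5, limit read from the data, passing the limit was not always enough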
A3A conf = APOBEC3A (human) deaminase inhibition, confirmed | inhibition, % at 20 µM | shares compounds with A3A deaminase | recombinant A3A, ssDNA deaminase UDG fluorescence assay | 1,400 compounds, 63% hits;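 active = inhibition reaching a set limit, 80% of the first screen's cutoff, at 20 µM in any replicate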;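 note: plate controls were DMSO wells with A3A for no effect and wells lacking A3A enzyme for full effect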
UDG A3A counter = counter-screen for APOBEC3A inhibitors: UDG; 1,000 tested, under 10 active; AID 504714; inhibition, % at 20 µM; UDG counterscreen, FAM/TAMRA uracil oligo fluorescence; shares compounds with A3A deaminase; call rule not given here
Starred values were filed as active, the others as inactive; . = no result shown.

SMILES	beta cell repl	A3A deaminase	VLA-4 inh	A3G deaminase	NRP1-CendR mod	A3A conf	UDG A3A counter
Cc1ccc(-c2csc(NCCc3nc4cc(Cl)c(Cl)cc4n3CCCO)n2)cc1	-7	-2	-10	6	2	.	.
COc1ccc(C(CC(=O)N2CCCCC2)c2c(OC)cc(OC)c3c(-c4ccccc4)cc(=O)oc23)cc1 (centres undefined)	-8	72*	-6	22	0	73*	4
O=C(Nc1ccc(S(=O)(=O)N2CCCC2)cc1)C1CC(=O)N(c2ccccc2)C1 (centres undefined)	-1	72*	15	9	-24	28	.
CC1=NC(=O)C(N=Nc2ccccc2)N1c1ccccc1 (centres undefined)	0	1	3	-7	20	.	.
Cc1[nH]c(=O)c(C#N)c(C)c1CCC(=O)Nc1cc(S(C)(=O)=O)ccc1Cl	-3	73*	3	18	6	42*	-3
COCCN1C(=NCCCOC(C)C)N[C@@H](c2ccccc2)C(C(=O)OC)=C1C	-3	62*	17	29	8	67*	3
NS(=O)(=O)c1ccc(CNC(=O)CSc2nc3ccc(Cl)cc3[nH]2)cc1	1	2	0	-3	0	.	.
COC(=O)C1=C(C)N(Cc2ccccc2)C(=NCc2cc(OC)c(OC)c(OC)c2)N[C@H]1c1ccc(Br)cc1	-6	46*	23	18	18	60*	-10
CC1CCC/C(=N/NC(=O)c2ccccc2-n2cccc2)C1 (centres undefined)	-2	53*	-16	16	-10	13*	-3
CC(=O)N1CCN(C(=O)c2cc3ccccc3o2)CC1	0	-4	3	-10	10	.	.
COc1ccc(NC(=O)COc2ccc(/C=C/c3cccc[n+]3C)cc2OC)cc1	0	86*	1	26	5	75*	-1
O=c1c(-c2ccccc2)nc2ccccc2n1C(CCc1ccccc1)c1nc2ccccc2[nH]1 (centres undefined)	.	.	.	.	2	.	.
O=C(OCc1cc(=O)n2c(n1)sc1ccccc12)c1ccc2c(=O)n3c(nc2c1)CCC3	-3	22	8	12	-5	.	.
CCc1cccc(C)c1Nc1nc2ccccc2n2cnnc12	-1	-3	6	-5	-12	.	.
CCOC(=O)C1(Cc2ccccc2C)CCCN(C(=O)CSC)C1 (centres undefined)	.	.	1	.	3	.	.
O=C1C2C3CCC(C3)C2C(=O)N1c1ccc(OS(=O)(=O)c2ccccc2)cc1 (centres undefined)	-3	0	4	2	2	.	.
COc1cccc(COC(=O)C2CCN(C(=O)c3ccc(F)cc3)CC2)c1OC	-2	0	5	-10	3	.	.
CCOC(=O)C1CCN(C(=O)C(C)Sc2nnc3ccccn23)CC1 (centres undefined)	-3	60*	8	-1	-7	7	3
OC(Cc1ccnc2ccccc12)C(Cl)(Cl)Cl (centres undefined)	.	.	.	.	-1	.	.
Cc1ccc(Cl)cc1N1CCN(c2cccc[n+]2C)CC1	-3	46*	-18	24	0	26	.
Cc1ccc(N2C(=O)CS(=O)C(c3ccccc3)C2=O)cc1C (centres undefined)	-5	-2	16	16	-3	.	.
COc1ccc(-c2nnc(SCC(=O)N3CCN(c4ccccc4)CC3)o2)cc1OC	1	1	28	-2	-15	.	.
CC(Cc1ccccn1)NC(=O)c1ccc(OC2CCN(Cc3ccccn3)CC2)cc1 (centres undefined)	-2	-5	-7	-6	6	.	.
CN1CCC(N(C)S(=O)(=O)c2ccc(NC(=O)COc3ccc(Br)cc3Cl)cc2)CC1	-7	42*	5	-6	-5	48*	2
COc1cc(/C=C/c2cccc[n+]2C)ccc1OCC(=O)Nc1cccc(Cl)c1	0	81*	5	19	2	75*	3
SMILES	beta cell repl	A3A deaminase	VLA-4 inh	A3G deaminase	NRP1-CendR mod	A3A conf	UDG A3A counter
CC(=O)Nc1ccc(-c2ccccc2)s1	-1	45*	5	17	1	45*	0
O=C(NCC1CCCN1S(=O)(=O)c1cccs1)c1ccccc1F (centres undefined)	2	-3	0	-7	-2	.	.
Cc1cc(C)cc(NC(=O)c2ccc([N+](=O)[O-])o2)c1	-5	0	.	-8	0	.	.
Cc1cnc(C(=O)OCC(=O)N2c3ccccc3NC(=O)C2(C)C)cn1	2	-1	8	-4	-1	.	.
COCCN=C1N[C@@H](c2ccc(Br)cc2)C(C(=O)OC)=C(C)N1Cc1ccccc1	-9	54*	12	14	8	40*	-2
COc1ccc(C(CC(=O)N2CCOCC2)c2c(OC)cc(OC)c3ccc(=O)oc23)cc1 (centres undefined)	1	12	1	16	8	.	.
CC1(C)CCC(=O)N2CC[C@H]3C[C@H](OC(=O)Nc4ccccc4)C[C@@H]1[C@H]32	-2	-4	21	-8	0	.	.
O=C(Nc1ccc(C(=O)OC2CCCCC2)cc1)c1ccncc1	-5	-1	2	18	0	.	.
Cn1cnc(NCc2ccccc2)c1[N+](=O)[O-]	1	44*	25	-3	-7	-4	-2
CC(=O)c1ccc(OCCCC(=O)Nc2cc(S(=O)(=O)N3CCCCC3)ccc2C)cc1	-1	40*	.	5	-8	9	.
CCOc1cc(C2C3=C(CC(C)(C)CC3=O)N(CCOC)C3=C2C(=O)CC(C)(C)C3)ccc1OC	2	49*	3	7	7	26	.
COC(=O)c1ccccc1NS(=O)(=O)c1ccc(F)cc1	-2	2	-6	2	-2	.	.
Cc1cccnc1C(NC(=O)C1CCN(CCOc2ccc(F)cc2)CC1)c1ccc(F)cc1 (centres undefined)	.	.	.	.	-12	.	.
O=C(Nc1ccc(NC(=O)C2CC2)cn1)c1ccccc1Cl	-1	43*	11	-2	-3	-6	-1
COc1ccc(C(=O)NCC(=O)NCc2ccncc2)cc1	-3	3	0	13	3	.	.
CC(C)C(CO)N1CCN(Cc2ccccc2)CCC1=O (centres undefined)	0	61*	14	10	24*	51*	4
COc1ccc(C(CC(=O)N2CCCC2)c2c(OC)cc(OC)c3c(-c4ccccc4)cc(=O)oc23)cc1 (centres undefined)	-6	75*	-3	28	-24	76*	-3
CCc1nc2ccccc2c(=O)n1/N=C/c1ccc(OC)cc1	-1	3	-1	-5	2	.	.
COc1ccc(-c2cc(C(=O)N3CCN(c4ccccn4)CC3)c3ccccc3n2)cc1	.	.	1	.	-8	.	.
CCc1cccc(NC(=O)Cn2c3[n+](c4ccc(C(F)(F)F)cc42)CCCCC3)c1	0	62*	4	17	-7	78*	-4
COc1cc(C(CC(=O)N2CCCC2)c2c(OC)cc(OC)c3c(-c4ccccc4)cc(=O)oc23)cc(OC)c1OC (centres undefined)	-5	43*	-6	7	-8	30	.
